Fluorescence slope data for 40 compounds are collected here from PubChem BioAssay.

A number with no mark means an inactive call.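 How the source made its calls: active means fluorescence slope higher than the sample average by over 3 SD (cut at about -0.22 in these data, passing the limit was not always enough); inactive means the rest.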

The target of this assay is Voltage-gated potassium channel subunit beta-2 (Rattus norvegicus) (UniProt P62483). Nature of the assay: inhibitors of rat Kvbeta2 reductase activity – biochemical, NADPH fluorescence, primary screen (AID 622).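 Further: slope of raw intensity against log time taken from 70 to 1610 s.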 Conditions: recombinant KvBeta, 4-cyanobenzaldehyde reduction, at 10 µM, active compounds read high.
Voltage-gated potassium channel subunit beta-2 (Rattus norvegicus), sequence (P62483 whole entry, looked up): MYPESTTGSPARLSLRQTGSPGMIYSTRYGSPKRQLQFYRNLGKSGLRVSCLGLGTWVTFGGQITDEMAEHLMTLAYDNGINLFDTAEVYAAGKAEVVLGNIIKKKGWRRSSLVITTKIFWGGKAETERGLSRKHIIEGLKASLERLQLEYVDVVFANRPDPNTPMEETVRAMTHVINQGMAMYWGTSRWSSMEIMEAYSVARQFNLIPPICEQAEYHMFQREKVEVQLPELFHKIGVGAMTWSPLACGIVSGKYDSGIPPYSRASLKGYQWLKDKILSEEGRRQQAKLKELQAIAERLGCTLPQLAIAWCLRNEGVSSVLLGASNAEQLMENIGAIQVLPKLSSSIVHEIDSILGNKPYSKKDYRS
For `COC(=O)c1sc(S(=O)(=O)NCc2cccs2)c(C(=O)OC)c1C`, the fluorescence slope was -0.452.

In the case of `CS(=O)(=O)N1CCN(c2ccccc2NC(=O)c2cccs2)CC1`, the fluorescence slope was -0.501.

In the case of `O=C(Nc1ccccc1)C1=C(O)CC(c2ccoc2)CC1=Nc1ccccc1` (stereo not given), the fluorescence slope was -0.422.

As to `CCCCCc1c(C)nc(N2CCc3ccccc32)[nH]c1=O`, the fluorescence slope is -0.609.

For `CCOC(=O)c1cccc(NC(=O)CNS(=O)(=O)c2cccs2)c1`, the fluorescence slope is -0.518.

As to `CN(C)CCCN1C(=O)CSC1c1ccccc1` (stereo not given), the fluorescence slope was -0.541.

On to `COc1cc2c(cc1OC)-c1nnc(-c3cccs3)n1C(C)(C)C2`, for which the fluorescence slope was -0.601.

On to `Cn1cc(Br)c(C(=O)NC2CCCCC2)n1`, for which the fluorescence slope was -0.408.

Take `COC(=O)c1ccc(CNC(=O)CSc2nc3sc(C)c(C)c3c(=O)n2C)o1`: the fluorescence slope is -0.434.

As to `Cn1c(=O)c2c(nc(NCCCO)n2C/C=C/c2ccccc2)n(C)c1=O`, the fluorescence slope was -0.336.

Take `CCOC(=O)N1CCN(CCC(=O)c2ccc(Cl)cc2)CC1`: the fluorescence slope is -0.611.

For the compound `CCOC(=O)C1CCCN(c2c(NCc3ccco3)c(=O)c2=O)C1` (stereo not given), the fluorescence slope is -0.531.

As to `CCCCn1c(CNC(=O)CCC)nc2ccccc21`, the fluorescence slope is -0.565.

Regarding `CCC(c1nnnn1C(C)(C)C)N1CCN(C2CCCC2)CC1` (stereo not given), the fluorescence slope is -0.634.

Consider `CC(C)(C)c1nnc(NC(=O)C2CCN(c3ncccn3)CC2)s1`, for which the fluorescence slope was -0.512.

With `CCN1CCN(C(CNC(=O)c2ccc3c(c2)OCO3)c2cccnc2)CC1` (stereo not given), the fluorescence slope was -0.541.

With `COc1ccc(C(=O)CSc2nnc(C3CCCCC3)n2N)c(OC)c1`, the fluorescence slope is -0.612.

Take `COC(=O)c1c(NC(=O)CSc2nnnn2C)sc(C)c1C`: the fluorescence slope is -0.374.

As to `CCOC(=O)C(C)(C)Sc1nc2c(cnn2-c2ccc(Cl)cc2)c(=O)[nH]1`, the fluorescence slope is -0.59.

For `O=c1ccc2cc3c([nH]c4ccc(Br)cc43)oc-2c1O`, the fluorescence slope was -0.596.

In the case of `O=C(OCC(=O)N1CCCC1)c1ccccc1OCc1ccccc1`, the fluorescence slope was -0.505.

Turning to `Cc1ccc2cc(CN(Cc3ccc4c(c3)OCO4)Cc3nnnn3Cc3ccco3)c(=O)[nH]c2c1C`, the fluorescence slope was -0.389.

`COc1ccc(Br)cc1S(=O)(=O)N1CC(C)OC(C)C1` (stereo not given): the fluorescence slope was -0.429.

Take `CCc1nnc(NC(=O)c2cc3ccccc3oc2=O)s1`: the fluorescence slope was -0.57.

As for `O=c1c[n+]([O-])c2ccccc2n1OCc1c(F)cccc1F`, the fluorescence slope is -0.425.

Take `Cc1ccc(-n2cnnn2)c2cccnc12`: the fluorescence slope is -0.402.

For the compound `O=C(c1ccc(S(=O)(=O)N2CCOCC2)cc1)N(c1ccc(F)cc1)C1C=CS(=O)(=O)C1` (stereo not given), the fluorescence slope was -0.288.

Turning to `Cn1c(=O)c2c(nc(CN3CCCCC3)n2CCc2ccccc2)n(C)c1=O`, the fluorescence slope is -0.572.

In the case of `O=C(CCNS(=O)(=O)c1ccc(Cl)cc1)NCc1ccccn1`, the fluorescence slope was -0.318.

Turning to `CCOC(=O)CNC(=O)Nc1nnc(-c2ccc(OCC)cc2)o1`, the fluorescence slope was -0.591.

Consider `CN(C)S(=O)(=O)c1ccc(Oc2ccc(S(=O)(=O)N(C)C)cc2)cc1`, for which the fluorescence slope was -0.42.

For `CCCCc1c(O)nc(N2CCN(Cc3ccccc3)CC2)[nH]c1=O`, the fluorescence slope is -0.343.

On to `CCCc1cc(=O)[nH]c(SCc2ccccc2)n1`, for which the fluorescence slope is -0.6.

Consider `CCOC(=O)N1CCC(c2cc(=O)n3[nH]cc(C(=O)OC)c3n2)CC1`, for which the fluorescence slope was -0.541.

As to `c1ccc(C2(Cn3ccc4ccccc43)OCCO2)cc1`, the fluorescence slope is -0.482.

As to `O=C(Nc1ccccc1)N(O)c1ccc(Cl)cc1`, the fluorescence slope is -0.378.

As for `S=c1[nH]nc(-c2cccc(Br)c2)o1`, the fluorescence slope is -0.361.

As for `N#CC1=C(N)C(C#N)(C#N)[C@H](c2ccsc2)[C@H]2COCC=C12`, the fluorescence slope was -0.538.

Turning to `COC(=O)CCC(=O)Nc1cccc(Br)c1`, the fluorescence slope is -0.478.

In the case of `C=CCOC(=O)C1=C(C)OC(N)=C(C#N)C1c1ccc2c(c1)OCO2` (stereo not given), the fluorescence slope was -0.602.
